# Experimental data as given in PubChem BioAssay (EPA / NIEHS).
# Results filed as inconclusive are left out. Active and inactive are the calls of the source. How the source made its calls: active means hit-call score of the fitted dose curve at least 0.9, where 1 is the maximum; inconclusive means response in the unintended direction; inactive means score below 0.9.
# Target: human RAR-related Orphan Receptor gamma (RORg), RORC (gene 6097) (UniProt P51449)
# Experiment: ATG_RORg_TRANS: Attagene TRANS-FACTORIAL HepG2 Assay for human RAR-related Orphan Receptor gamma (RORg) (AID 2283011)
# Procedure, shortened: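 First, HepG2 liver cells were transfected with GAL4-UAS-driven reporter constructs and the RORg-Gal4 fusion. Next, they were treated with chemical for 24 h. Finally, reporter mRNA was quantified by RT-PCR and capillary electrophoresis, with upward activity fitted against DMSO.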
# Chain of human RAR-related Orphan Receptor gamma (RORg), RORC (gene 6097) (P51449 whole entry, looked up): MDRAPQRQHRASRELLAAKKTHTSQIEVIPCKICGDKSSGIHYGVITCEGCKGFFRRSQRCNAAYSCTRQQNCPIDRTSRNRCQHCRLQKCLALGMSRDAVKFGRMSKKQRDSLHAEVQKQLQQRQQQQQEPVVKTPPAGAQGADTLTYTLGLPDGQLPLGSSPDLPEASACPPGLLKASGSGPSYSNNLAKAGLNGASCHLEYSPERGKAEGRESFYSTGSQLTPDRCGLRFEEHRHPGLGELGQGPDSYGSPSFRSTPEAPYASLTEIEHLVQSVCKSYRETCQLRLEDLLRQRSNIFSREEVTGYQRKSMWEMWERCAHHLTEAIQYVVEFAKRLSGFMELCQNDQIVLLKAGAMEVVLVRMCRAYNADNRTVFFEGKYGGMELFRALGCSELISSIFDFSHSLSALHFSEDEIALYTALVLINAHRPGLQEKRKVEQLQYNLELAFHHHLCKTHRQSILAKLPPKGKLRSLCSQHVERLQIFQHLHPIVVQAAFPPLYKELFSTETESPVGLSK
row,Compound,outcome
1,CCCC(=O)C(C)=O,inactive
2,NCCCCCCN,inactive
3,N#Cc1ccccc1,inactive
4,O=C(O)CCCCC1CCSS1 (stereo not given),inactive
5,CC1(C)OC[C@@H]2O[C@@]3(C(=O)O)OC(C)(C)O[C@H]3[C@@H]2O1,inactive
6,O=C1NC(=O)c2ccccc21,inactive
7,CC(=O)OCC=Cc1ccccc1,inactive
8,COCCOCCOCCOCCOCCO,inactive

# Target: Retinoic acid receptor RXR-alpha (Homo sapiens) (UniProt P19793)
# Experiment: ATG_RXRa_TRANS: Attagene TRANS-FACTORIAL HepG2 Assay for human Retinoid X Receptor alpha (RXRa) (AID 2283012)
# Procedure, shortened: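 TRANS format reporting activity of exogenous RXRa-Gal4 chimera in transiently transfected HepG2, 24 h exposure. Reporter transcripts quantified by RT-PCR with capillary electrophoresis, with gain of signal scored relative to DMSO.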
# Chain of Retinoic acid receptor RXR-alpha (Homo sapiens) (P19793 whole entry, looked up): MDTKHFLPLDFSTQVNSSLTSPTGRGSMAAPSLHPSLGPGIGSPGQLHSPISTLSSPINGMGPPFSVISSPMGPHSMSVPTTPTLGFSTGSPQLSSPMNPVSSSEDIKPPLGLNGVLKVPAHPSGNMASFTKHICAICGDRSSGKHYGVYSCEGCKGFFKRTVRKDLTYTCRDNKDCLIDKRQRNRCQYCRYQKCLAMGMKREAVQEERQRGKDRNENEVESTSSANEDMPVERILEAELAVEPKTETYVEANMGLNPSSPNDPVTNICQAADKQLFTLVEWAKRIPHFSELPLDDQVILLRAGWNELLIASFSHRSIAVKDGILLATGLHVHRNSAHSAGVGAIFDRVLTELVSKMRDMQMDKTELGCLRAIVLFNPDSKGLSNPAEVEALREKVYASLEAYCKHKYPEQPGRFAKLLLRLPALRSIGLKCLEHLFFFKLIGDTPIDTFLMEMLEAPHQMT
Compound,outcome,AC50
CCCCCCC#CC(=O)OC,inactive,–
C=C(C)[C@@H]1CC[C@@H](C)C[C@@H]1O,inactive,–
CC(=O)Nc1ccc(CC(=O)O)cc1,inactive,–
CCCCCCCCCCCCOCCO,inactive,–
COc1ccc(Nc2ccccc2)c(C)c1,inactive,–
CCCOCC(C)O (stereo not given),inactive,–
CCn1c2ccccc2c2cc(N)ccc21,inactive,–
CCC/C=C/C=O,inactive,–
CC(C)(N)CO,inactive,–
NC(=O)NC1NC(=O)NC1=O (stereo not given),inactive,–
COC(=O)c1ccc(C)cc1,inactive,–
CCCCCCCCCCN,inactive,–
CN(CCOc1ccc(CC2SC(=O)NC2=O)cc1)c1ccccn1 (stereo not given),inactive,–
CC(=O)/C=C/C1=C(C)CCCC1(C)C,inactive,–
OCC(CO)(CO)COCC(CO)(CO)CO,inactive,–
C=CC(C)(C)O,inactive,–
CN1Cc2c(N)cccc2C(c2ccccc2)C1 (stereo not given),inactive,–
CC(C)[C@H]1CC[C@@H](C)CC1=O,inactive,–
c1ccc2[nH]ccc2c1,inactive,–
BrC1CCC(Br)C(Br)CCC(Br)C(Br)CCC1Br (stereo not given),inactive,–
NNc1nc(-c2ccc(N)cc2)cs1,inactive,–
Cc1ccc(S)cc1,inactive,–
O=C1CCCCCCCCCCOCCCCO1,inactive,–
O=C(O)C[C@H](O)C[C@H](O)/C=C/c1c(C2CC2)nc2ccccc2c1-c1ccc(F)cc1,inactive,–
CCCCNC(=O)NS(=O)(=O)c1ccc(C)cc1,inactive,–
CCCCN,inactive,–
COc1c(Cl)c(Cl)c(Cl)c(Cl)c1Cl,–,29.1 µM (active)
Clc1ccc2c(c1)C(N1CCNCC1)=Nc1ccccc1O2,inactive,–

# Target: human Retinoid X Receptor beta (RXRb), RXRB (gene 6257) (UniProt P28702)
# Experiment: ATG_RXRb_TRANS: Attagene TRANS-FACTORIAL HepG2 Assay for human Retinoid X Receptor beta (RXRb) (AID 2283013)
# Procedure, shortened: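 Readout is reporter transcript induction after 24 h dosing. It is measured by RT-PCR of total RNA followed by fluorescent capillary electrophoresis. HepG2 liver cells carry transfected multiple reporter units driven by an exogenous RXRb-Gal4 fusion; activity is relative to DMSO.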
# Chain of human Retinoid X Receptor beta (RXRb), RXRB (gene 6257) (P28702 whole entry, looked up): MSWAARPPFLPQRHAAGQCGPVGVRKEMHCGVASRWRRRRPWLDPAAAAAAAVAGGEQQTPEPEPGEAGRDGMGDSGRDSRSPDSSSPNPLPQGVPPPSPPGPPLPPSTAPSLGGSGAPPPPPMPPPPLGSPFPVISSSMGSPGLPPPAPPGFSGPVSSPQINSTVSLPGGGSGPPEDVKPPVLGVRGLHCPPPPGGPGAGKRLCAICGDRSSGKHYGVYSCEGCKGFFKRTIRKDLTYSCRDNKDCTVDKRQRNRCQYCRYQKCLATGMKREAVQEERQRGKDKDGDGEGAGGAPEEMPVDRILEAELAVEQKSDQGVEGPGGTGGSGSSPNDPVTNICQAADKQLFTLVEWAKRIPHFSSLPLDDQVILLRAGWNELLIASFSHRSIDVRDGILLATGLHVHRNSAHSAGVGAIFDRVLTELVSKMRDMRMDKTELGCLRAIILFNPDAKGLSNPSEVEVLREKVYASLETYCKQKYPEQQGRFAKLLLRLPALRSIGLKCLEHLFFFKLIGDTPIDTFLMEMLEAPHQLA
Compound,AC50,outcome
COc1ccc(Nc2ccccc2)c(C)c1,33.1 µM (active),–
CCCOCC(C)O (stereo not given),–,inactive
CCn1c2ccccc2c2cc(N)ccc21,14.3 µM (active),–
CC(C)(N)CO,–,inactive
NC(=O)NC1NC(=O)NC1=O (stereo not given),–,inactive
COC(=O)c1ccc(C)cc1,14.3 µM (active),–
CCCCCCCCCCN,–,inactive
CN(CCOc1ccc(CC2SC(=O)NC2=O)cc1)c1ccccn1 (stereo not given),–,inactive
CC(=O)/C=C/C1=C(C)CCCC1(C)C,80 µM (active),–
OCC(CO)(CO)COCC(CO)(CO)CO,–,inactive
C=CC(C)(C)O,–,inactive
c1ccc2[nH]ccc2c1,–,inactive
BrC1CCC(Br)C(Br)CCC(Br)C(Br)CCC1Br (stereo not given),8.67 µM (active),–
NNc1nc(-c2ccc(N)cc2)cs1,–,inactive
O=C1CCCCCCCCCCOCCCCO1,–,inactive
O=C(O)C[C@H](O)C[C@H](O)/C=C/c1c(C2CC2)nc2ccccc2c1-c1ccc(F)cc1,–,inactive
CCCCNC(=O)NS(=O)(=O)c1ccc(C)cc1,–,inactive
COc1c(Cl)c(Cl)c(Cl)c(Cl)c1Cl,6.22 µM (active),–
Clc1ccc2c(c1)C(N1CCNCC1)=Nc1ccccc1O2,55.3 µM (active),–
